# Assay outcomes deposited in PubChem by several laboratories.
# A selection: hits, their analogues and other compounds. The true share with any hit is near 1.3%.
# Bcl-xL primary = inhibitors of human Bcl-xL, primary screen, biochemical, fluorescence polarization, HTS. GST-Bcl-xL / FITC-Bim BH3 peptide fluorescence polarization. actives 0.7% (n = 320,000). inhibition, % at 10.9 µM. Bcl-2-like protein 1 (Homo sapiens), Q07817. AID 2129, 2009;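 active means inhibition above the mean of all tested compounds plus 3 SD, cutoff set per campaign, cut at about 30% in these data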;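 further: 0% = DMSO wells and 100% = unlabeled Bim-BH3 peptide competitor; inhibitors lower millipolarization by displacing the labeled peptide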
# Target sequence (Q07817 whole entry, looked up): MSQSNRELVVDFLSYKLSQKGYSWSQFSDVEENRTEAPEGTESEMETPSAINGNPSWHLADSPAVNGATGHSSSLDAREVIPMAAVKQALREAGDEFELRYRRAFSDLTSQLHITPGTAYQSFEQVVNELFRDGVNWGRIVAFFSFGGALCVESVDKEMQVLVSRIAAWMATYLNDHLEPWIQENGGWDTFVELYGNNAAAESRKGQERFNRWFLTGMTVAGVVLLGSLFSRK
# Keap1 Nrf2 FP = Keap1-Nrf2 protein-protein interaction inhibitors, primary screen, biochemical, fluorescence polarization, single point | Kelch-like ECH-associated protein 1 (Homo sapiens), Q14145 | Keap1 Kelch-Nrf2 peptide fluorescence polarization, 1536-well | inhibition, % at 9.4 µM | actives 0.15% (n = 340,000) | AID 504523, 2011; in the data active means inhibition above about 12%;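 further: human Keap1 Kelch domain with fluorescein labeled Nrf2 9mer peptide probe; 0% = neutral control wells and 100% = peptide positive control; higher means more block of Keap1 binding to Nrf2 peptide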
# C-LANA FP = inhibitors of KSHV C-LANA binding to DNA, primary screen, biochemical, fluorescence polarization, FAM-LBS DNA, MBP-C-LANA, single point | actives 0.078% (n = 340,000) | inhibition, % at 9 µM | AID 504423, 2011;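 active means highest replicate inhibition at or above 60% at 9 µM, even if other replicates fall short; inactive means all replicates below 60% inhibition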;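 further: 0% = neutral control wells and 100% = 4 µM acridine orange control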
# MCL1 BIM primary = inhibitors of MCL1 binding to BIM-BH3, primary screen, biochemical, fluorescence polarization; Induced myeloid leukemia cell differentiation protein Mcl-1 (Homo sapiens), Q07820; GST-MCL1 / FITC-Bim-BH3 fluorescence polarization; inhibition, % at 10.9 µM; actives 0.68% (n = 320,000);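 active means inhibition above the mean inhibition of all tested compounds plus 3 SD, set per campaign, cut at about 40% in these data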;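 further: 0% = DMSO wells and 100% = unlabeled Bim-BH3 peptide control; higher means more loss of mP so more displacement of Bim peptide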
# Target sequence (Q07820 whole entry, looked up): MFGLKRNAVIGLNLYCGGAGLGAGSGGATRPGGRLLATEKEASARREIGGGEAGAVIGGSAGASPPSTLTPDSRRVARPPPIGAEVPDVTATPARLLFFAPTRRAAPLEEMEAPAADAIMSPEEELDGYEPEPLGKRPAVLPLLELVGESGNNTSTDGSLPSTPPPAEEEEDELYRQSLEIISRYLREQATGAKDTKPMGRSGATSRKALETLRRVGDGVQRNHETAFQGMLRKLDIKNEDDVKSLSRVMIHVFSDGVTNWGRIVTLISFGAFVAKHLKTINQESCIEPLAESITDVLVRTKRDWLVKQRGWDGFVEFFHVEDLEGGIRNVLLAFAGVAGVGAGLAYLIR
# eLon inh = inhibitors of E. coli Lon protease, primary screen, biochemical, fluorescence polarization | P0A9M0 | purified E. coli Lon protease | inhibition, % at 7.94 µM | actives 0.42% (n = 360,000) | AID 602123, 2011; in the data active means inhibition above about 13%, passing the limit was not always enough;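 further: 0% = enzyme with probe and DMSO and 100% = no enzyme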
# GLD-1 TGE inh = GLD-1/TGE RNA complex disruptors, primary screen, biochemical, fluorescence polarization; inhibition, % at 5.96 µM; Female germline-specific tumor suppressor gld-1 (Caenorhabditis elegans), Q17339; purified GLD-1 + fluorescein TGE RNA; actives 0.44% (n = 320,000);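 active means percent inhibition above a per-plate cutoff, the plate mean of test compounds plus 3 SD, cut at about 30% in these data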;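 further: 0% = DMSO wells with GLD-1 and probe and 100% = wells lacking GLD-1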
# * = called active by the depositor; . = no result shown.
SMILES,Bcl-xL primary,Keap1 Nrf2 FP,C-LANA FP,MCL1 BIM primary,eLon inh,GLD-1 TGE inh
CC1(C(=O)Nc2cccc(Oc3ccccc3)c2)CCN1Cc1cc2ccccc2o1 (stereo unspecified),.,.,.,.,4,.
Cc1ccsc1/C=C/C1=Cc2c(sc(NC(=O)CSc3n[nH]c(N)n3)c2C#N)C(C)(C)C1,25,-2,5,11,-15,73*
O=C1CCN(S(=O)(=O)c2ccc(Cl)cc2)CCN1,5,2,-2,-4,-6,3
O=C(c1ccc(N2CCCC2=O)cc1)N1CCN(c2ccccc2O)CC1,1,0,0,1,-2,2
Cc1ccc(N2C(=O)C3CCC(C)(C2=O)C3(C)C)cc1C (stereo unspecified),38*,3,-1,-2,9,7
Cc1c(NS(=O)(=O)c2cc(C(=O)NCc3cccnc3)ccc2Cl)c(=O)n(-c2ccccc2)n1C,.,0,1,.,-3,2
COc1ccc(-n2c(O)c(/C=N/NS(=O)(=O)c3ccc(C)c([N+](=O)[O-])c3)c3ccccc3c2=O)cc1OC,41*,-49,-15,-96,-166,-33
Cc1onc(-c2c(F)cccc2Cl)c1C(=O)OCC(=O)N(C)c1ccccc1,.,.,.,.,-19,.
Cc1cc(NC(=O)CN2C(=O)NC3(CCCCCC3)C2=O)no1,5,0,0,-15,-9,2
COc1ccc(NC(=O)CN(C)C(=O)C2=NN(c3ccccc3)C(=O)CC2)cc1,-6,2,1,-6,-11,-2
COc1cc(C2c3[nH]c4ccccc4c3CC3COC(=O)N32)cc(OC)c1O (stereo unspecified),.,-5,1,.,2,.
COC/C=C/C1=CC2=CC(=O)C(C)(O)C(=O)C2=CO1 (stereo unspecified),13,.,.,64*,.,3
NNc1nnc2c3cc(F)ccc3n(Cc3ccccc3)c2n1,-2,-1,62*,6,1,-2
O=C(c1ccc(=O)oc1)N1CCCc2ccccc21,14,-1,79*,12,-6,-1
CC1CCN(S(=O)(=O)N2CCC(C(=O)NCc3ccc(F)cc3Cl)CC2)CC1,.,.,.,.,-8,.
O=C(C1=C(O)C(=O)N(c2ncccn2)C1c1cccc(Cl)c1)c1ccco1 (stereo unspecified),9,-3,0,2,3,7
O=C(c1ccccc1O)N1N=C(c2ccccc2)CC1(O)C(F)(F)F (stereo unspecified),-4,-6,1,-1,-6,-1
COC(=O)C1C(O)CCC2CN3CCc4c([nH]c5ccccc45)C3CC21 (stereo unspecified),37*,2,21,42*,1,16
Cn1cc(C2=C(c3ccc(Cl)cc3Cl)C(=O)NC2=O)c2ccccc21,60*,-11,10,24,-64,-10
O=C(NCc1ccc(C(=O)O)cc1)OCc1ccccc1,7,-5,0,2,0,-3
OCCCc1nc2n(n1)C(c1ccccc1Cl)C=C(c1cccs1)N2 (stereo unspecified),37*,5,11,42*,-52,30
Cc1nnc(NC(=O)CSc2nc3c(c(=O)n2CCc2ccccc2)SC(C)C3)s1 (stereo unspecified),-4,-1,-1,-8,-11,6
CCNC(=O)c1c(N)sc2c1CCCCC2,39*,.,.,38,.,24
CCOc1ccc(Cl)cc1-c1cc(C(=O)Nc2ccc(C(C)C)cc2)[nH]n1,.,.,.,.,-11,.
CCC1CCCCN1Cc1c(O)ccc2c(=O)c(-c3ccccc3)coc12 (stereo unspecified),1,1,2,-3,-3,-46
SMILES,Bcl-xL primary,Keap1 Nrf2 FP,C-LANA FP,MCL1 BIM primary,eLon inh,GLD-1 TGE inh
COc1ccc(C(O)c2nc(-c3ccoc3)cs2)cc1 (stereo unspecified),.,.,.,.,-3,.
CCN(CC)CCN1CCn2c3c(c4cc(C)ccc42)CCCC31 (stereo unspecified),36*,-6,1,46*,8,10
COc1ccccc1C(CNC(=O)c1ccc(NS(=O)(=O)c2ccc3c(c2)OCCO3)cc1)N(C)C (stereo unspecified),3,1,14,-5,-8,-1
N#C/C(=C\c1ccc(O)c(O)c1)C(=O)c1ccc(O)c(O)c1,1,-23,69*,16,10,8
Cc1cccc(C)c1NC(=O)CN1CCN(C(=O)c2cc(C3CC3)nn2-c2ccccc2)CC1,.,.,.,.,-1,.
C/C(=C\c1ccc2c(c1)OCO2)C1Nc2cccc3cccc(c23)N1,16,7,62*,18,13,5
Cc1ccc(S(=O)(=O)/C(C#N)=C/c2c(N3CCN(C)CC3)nc3c(C)cccn3c2=O)cc1,40*,-1,2,29,-2,6
O=C(Nc1ccc(Cl)cc1)Nc1cccc2nsnc12,48*,3,1,5,2,4
CC(OC(=O)c1cc2ccccc2cc1O)C(=O)Nc1ccc(S(N)(=O)=O)cc1 (stereo unspecified),-3,2,0,-4,-9,4
Cc1oc(-c2ccccc2Cl)nc1CS(=O)(=O)CC(=O)NCCN1CCOCC1,3,-7,1,3,-4,3
N#Cc1c(C#N)c(O)c2ccccc2c1O,45*,0,5,44*,4,16
O=C(c1ccco1)[C@@H]1[C@@H]2C(=O)N(c3ccc(F)cc3)C(=O)[C@@H]2C2c3ccccc3C=CN21 (stereo partly specified),78*,.,.,82*,.,69*
CC(CCc1ccccc1)NC(=O)C1CCN(C(=O)c2sccc2-n2cccc2)CC1 (stereo unspecified),72*,-2,1,-3,-3,2
COc1ccccc1Cc1c(C(C)(C)C)nc2ccc(C)cn12,.,.,.,.,-1,.
C=Cc1c(C)c2cc3[nH]c(cc4nc(cc5nc(cc1[nH]2)C(C)=C5CCC(=O)O)C(CCC(=O)O)=C4C)c(C)c3C=C,29,1,64*,83*,1,19
Cc1cc(Nc2cc(Cl)nc(Sc3ccc(NC(=O)C4CC4)cc3)n2)n[nH]1,3,-3,3,3,8,4
CC(=O)OCC(=O)[C@@]12OC(C)(C)O[C@@H]1C[C@H]1[C@@H]3C[C@H](F)C4=CC(=O)C=C[C@]4(C)[C@@]3(F)[C@@H](O)C[C@@]12C,2,.,.,7,.,2
COc1ccc(/C=C2\CCCc3c2nc2ccccc2c3C(=O)OCC(=O)c2c(N)n(C)c(=O)n(C)c2=O)cc1,41*,.,.,39,.,101*
CS(=O)(=O)c1ccc(Nc2nc(C(N)CCc3ccccc3)cs2)cc1 (stereo unspecified),.,.,.,.,4,.
COc1cc(Cl)c(NS(=O)(=O)c2cc3[nH]c(=O)c(=O)[nH]c3cc2C)c(OC)c1,5,-5,-1,6,-10,4
Cn1ccc2c(N3c4ccccc4CCc4ccccc43)cc3c(c21)C1CCC3O1 (stereo unspecified),.,.,.,.,-7,.
CSc1nnc(N2C(=O)C(O)=C(C(=O)c3ccco3)C2c2cccc(Cl)c2)s1 (stereo unspecified),39*,0,12,33,-13,37*
O=C(c1ccccc1)c1ccc2nc(-c3ccco3)c(-c3ccco3)nc2c1,32*,-1,0,38,-6,0
CNc1cnc(-c2ccc(C(=O)N3CCOCC3)cc2)cn1,.,.,.,.,-12,.
CCN1C(=C(C#N)C#N)C=Cc2cc(C)ccc21,25,-9,2,18,-2,41*
COc1ccc(CN(C)[C@H]2C[C@H]3c4[nH]c5ccccc5c4CCN3C[C@H]2[C@H](C)O)cc1,.,.,.,.,-1,.
CC(C)N1C(=O)CC(Nc2cccc3cccc(N)c23)C1=O (stereo unspecified),.,-3,-1,.,-2,.
